Measurements as given in PubChem BioAssay AID902 (National Center for Advancing Translational Sciences (NCATS), 2007).
The campaign covered roughly 130,000 compounds. About 1,900 (1.5%) were called active. A call without a number means that no potency is given here. Roughly 5% stayed inconclusive and do not appear here. Calls come from the whole dose curve; as a rule, active = well fitted cell-killing curve with a large enough effect; inconclusive = small, poorly fitted or top-dose-only effect; inactive = no such curve, though single readings can be large or run the other way. This excerpt belongs to a sample that is enriched for actives.

assay: qHTS Screen for Compounds that Selectively Target Cancer Cells with p53 Mutations: Cytotoxicity of p53ts Cells at the Nonpermissive Temperature; conditions: H1299-p53A138V viability at 39C, ATP luminescence, 24 h; series mostly up to 46.1 µM; note: nearly all actives have a fitted effect of over 55% in size
Source text: NIH Chemical Genomics Center [NCGC] NIH Molecular Libraries Screening Centers Network [MLSCN] MLSCN Grant: 1 X01 MH079844-01 Assay Submitter (PI): Dr. SUN, YI, University of Michigan NCGC Assay Overview: Synthetic Lethal Screen for Compounds to Kill Cancer Cells with p53 Mutation. Tumor suppressor gene p53 serves as a major cellular barrier against tumorigenesis. […] The goal of this screening is to identify small molecule probes that selectively kill cancer cells with mutations in p53. This screening was carried out using two lines of H1299 lung cancer cells. The H1299-p53 A138V line express a temperature sensitive p53 mutant (p53ts) in which the mutant p53 protein (A138V) is in the mutant confirmation when grown at 39C (the nonpermissive temperature) and in the wild type conformation when grown at 32C (the permissive temperature). A H1299-neo line (p53 null) grown at both 39C and 32C were used as counter-screens to filter out false positive associated with temperature shifting. The small molecular compounds that selectively target mutant p53-containing cancer cells were selected as candidate probes for further study. A cytotoxicity assay based on the measurement of ATP contents in cells was used in this screen. Concentration-responses of all the compounds in the library collection were determined in qHTS using the cell lines and temperature conditions as above.
NCGC Assay Protocol Summary: Both the H1299-p53A138V and H1299-neo cell lines were provided by Dr.Yi Sun, a PI at the University Michigan. The cells were maintained and cultured at 37C. The resuspended frozen cells were used to plate the cells in the 1536-well assay plates at a density of 600 cells per well in 5 ul medium. The assay plates with the cells were incubated at 37C for 16 to 30 hours before the experiments. The library compounds in DMSO solution were added to the cells in assay plates and incubated 24 hours at 39C (for mutant p53 conformation) or 32C (for normal p53 conformation as control). An ATP_lite assay kit (PerkinElmer) was used to determine the cell viability. Tomaxifen (100uM) was used as the positive control for cell killing. Data were normalized to the controls for basal activity (DMSO only) and 100% killing (100uM tamoxifen). AC50 values were determined from concentration-response data modeled with the standard Hill equation. P53 assay protocol: 1. Reagent; 5 uL H1299-p53A138V or H1299-neo cell cells/well 2. Time; overnight; 37C incubation 3. Compounds; 23 nL; 5.9 nM to 46 uM 4. Controls; 23 nL; Tamoxifen 100 uM 5. Time; 24 hr; 39C incubation 6. Reagent; 3 uL; ATP_Lite reagent 7. Time; 20 min; Room Temperature 8. Detection; Luminescence; Viewlux plate reader Keywords: p53, synthetic lethal, cancer, cell viability, cytotoxicity, H1299 cell line, luminescence, MLSMR, MLSCN, NIH Roadmap, qHTS, NCGC
Potency is the fitted concentration of half-maximal effect.

| Structure (SMILES) | Potency |
| --- | --- |
| O=C(Cn1nnc(-c2ccccc2)n1)NCc1ccccc1 | inactive |
| Cc1c(NC(=O)C(C)(C)C)cccc1-c1nc2ccccc2s1 | 15.8 µM (active) |
| OCCN1CCN(CC/C=C2\c3ccccc3Sc3ccc(C(F)(F)F)cc32)CC1 | 15.8 µM (active) |
| CC(C)c1nc(-c2ccccn2)no1 | inactive |
| CC1CCCN(S(=O)(=O)c2ccc3[nH]c(=O)cc(C(=O)NCCc4ccc(Cl)cc4)c3c2)C1 (stereo unspecified) | inactive |
| Cn1c(=O)nc2n(-c3ccc(Br)cc3)c3cccc(Cl)c3cc-2c1=O | inactive |
| O=C(NCC(c1ccc2c(c1)OCO2)N1CCN(c2ccccc2)CC1)C(=O)Nc1ccccc1F (stereo unspecified) | inactive |
| CN(C(=O)c1ccc2c(c1)N(Cc1cccc(Cl)c1)C(=O)c1ccccc1S2=O)C1CCCCC1 (stereo unspecified) | inactive |
| Cn1c(=NC(=O)CSCC(=O)N2CCCCC2)sc2ccccc21 | inactive |
| Cn1nnnc1SCCNCc1ccc(Cl)c(Cl)c1 | inactive |
| Cc1nc(-c2ccc(NC(=O)c3cccs3)cc2)cs1 | 2.51 µM (active) |
| O=C(Nc1ccc(NC(=O)c2cccs2)cn1)c1ccco1 | 10 µM (active) |
| CCOC(=O)c1ccccc1NS(=O)(=O)c1ccc(OC)cc1 | inactive |
| Cc1ccc(Nc2ccc3cc(S(=O)(=O)N4CCCCC4)ccc3n2)cc1F | inactive |
| Oc1c(C(c2ccccn2)N2CCOCC2)ccc2cccnc12 (stereo unspecified) | 12.6 µM (active) |
| Cc1nn2c(=O)cc(COC(=O)c3cccc(NC(=O)COc4ccccc4Cl)c3)nc2s1 | 12.6 µM (active) |
| COc1ccccc1-c1cc(C(F)(F)F)nc(S(=O)(=O)CCCC(=O)Nc2ccc(F)cc2F)n1 | inactive |
| COc1ccc(Cn2c(C(=O)O)c(CNCCc3cccs3)c3ccc(OC)cc32)cc1 | inactive |
| CCSc1ncc(Cl)c(C(=O)Nc2cc(C)ccc2C)n1 | inactive |
| Cc1ccccc1N1CC(c2nc3ccccc3[nH]2)CC1=O (stereo unspecified) | inactive |
| CSc1nc(Nc2ccc(F)cc2)cc(-c2ccccc2)n1 | 12.6 µM (active) |
| O=C(CN1CCN(C2CCCCC2)CC1)Nc1ccccc1N1CCCCC1 | 15.8 µM (active) |
| Cc1cccc(-c2nc(SCC(=O)Nc3cc(C)on3)c3c(=O)n(C)c(=O)n(C)c3n2)c1 | inactive |
| COc1ccc(-c2cc(-c3nc(-c4cc(OC)c(OC)c(OC)c4)no3)[nH]n2)c(OC)c1 | inactive |
| CCn1cc2nc(SCc3ccccc3Cl)n(CCc3ccccc3)c(=O)c2n1 | inactive |
| NC(=O)c1ccccc1NC(=O)c1ccccc1F | inactive |

| Structure (SMILES) | Potency |
| --- | --- |
| CC(C)(C)NC(=O)CSc1nc(-c2ccc(F)cc2)cc(C(F)(F)F)n1 | inactive |
| Cc1sc(C2C(C#N)=C(N)N(c3cccc(Cl)c3)C3=C2C(=O)CCC3)cc1CN1CCOCC1 (stereo unspecified) | inactive |
| O=C(Cn1c(=O)sc2ccccc21)Nc1nc2c(s1)CCCC2 | inactive |
| CC(C)c1ccc(C2CC(=O)N3CN(C4CCCCC4)CSC3=C2C#N)cc1 (stereo unspecified) | inactive |
| Cc1oc2ccc(O)c(CN3CCC(C)CC3)c2c1C(=O)Nc1ccccc1 | inactive |
| COc1ccc(CNC(=O)c2cc3c(-c4ccccc4F)nn(C)c3s2)c(OC)c1 | inactive |
| CCOC(=O)c1c(S(=O)(=O)N2CCC(C(=O)NCc3ccccc3OC)CC2)c(C)n(C)c1C | inactive |
| CCOC(=O)Cc1ccc(NC(=O)Nc2c[nH]c(=O)[nH]c2=O)cc1 | inactive |
| CCOC(=O)c1c(S(=O)(=O)N2CCCC(C(=O)NCc3cccc(C)c3)C2)c(C)n(C)c1C (stereo unspecified) | inactive |
| CCOc1ccc(NC(=O)c2ncoc2-c2ccco2)cc1 | 7.94 µM (active) |
| Cc1cccc(N2CCN(C(=O)c3oc(=O)c4ccccc4c3-c3ccccc3)CC2)c1C | inactive |
| Cc1ccc(CNC(=O)c2ccc(CS(=O)Cc3cccc(Cl)c3)o2)cc1 (stereo unspecified) | inactive |
| CCC1CCCCN1C(=O)Cn1c(=O)n(CCCCCC(=O)NCc2ccccc2)c(=O)c2sccc21 (stereo unspecified) | inactive |
| Cc1cccc(NC(=O)CSc2ncc(-c3ccccc3)[nH]2)c1C | inactive |
| Cc1cc(C)c(NC(=O)CSc2nc3ccncc3[nH]2)c(C)c1 | inactive |
| CCc1ccc2oc(-c3ccc(N)cc3)nc2c1 | 10 µM (active) |
| CCOc1ccc(C2C(C(=O)NC)=C(C)Nc3nc4ccccc4n32)cc1OC (stereo unspecified) | inactive |
| C=CCN(CC=C)C(=O)CN1C(=O)c2ccccc2C1=O | inactive |
| O=C(c1ccc2c(c1)N(Cc1ccccc1)C(=O)c1ccccc1S2(=O)=O)N1CCCC1 | inactive |
| c1ccc(-c2nc(NCc3ccco3)c3ccccc3n2)cc1 | inactive |
| CC(=O)N1CCc2cc(Br)cc(S(=O)(=O)CCC(=O)NCCc3ccc(Cl)cc3)c21 | inactive |
| CSc1nn(Cc2cccc(C)c2)c(N)c1S(=O)(=O)c1ccccc1 | inactive |
| O=C(CN1CCCCC1)N1c2ccccc2Sc2ccc(C(F)(F)F)cc21 | inactive |
| O=C(Nc1cccnc1)c1ccc2c(c1)OCO2 | inactive |
| CCN(CC)S(=O)(=O)c1cc(C(=O)Nc2ccccn2)ccc1C | 12.6 µM (active) |
| COc1ccccc1C1C(C(=O)N2CCCCC2)=C(C)Nc2nc3ccccc3n21 (stereo unspecified) | inactive |

| Structure (SMILES) | Potency |
| --- | --- |
| COc1ccc(NC(=O)CN2CCCN(Cc3ccccc3)S2(=O)=O)cc1 | inactive |
| CCCCN1C(=O)c2[nH]nc(-c3ccccc3O)c2C1c1cccc(OCc2ccccc2)c1 (stereo unspecified) | 25.1 µM (active) |
| Cc1cc(F)ccc1NS(=O)(=O)c1ccc(-n2cccn2)cc1 | inactive |
| COc1ccc(CCNC(=O)c2cc(-c3ccc4c(c3)OCO4)on2)cc1OC | inactive |
| Cc1noc(/C=C/N(C)C)c1S(=O)(=O)N1CCCC(C(=O)Nc2cccc(F)c2)C1 (stereo unspecified) | inactive |
| CCC(=O)NC(=Nc1nc2ccccc2s1)NC(=O)CC | 10 µM (active) |
| O=C(Nc1cccc(NC(=O)c2ccco2)c1)c1cnccn1 | inactive |
| Cc1ccc2c(=O)c(C(=O)c3cccc(Cl)c3)cn(CC(=O)NCc3ccccc3)c2n1 | inactive |
| CCC(C)c1ccc2oc(-c3ccc(NC(=O)c4cc5ccccc5o4)cc3)nc2c1 (stereo unspecified) | inactive |
| CCn1nc(C(=O)OCC(=O)N2c3ccccc3CC2C)c2ccccc2c1=O (stereo unspecified) | inactive |
| CCCCc1nn2c(=O)cc(COC(=O)c3ccc(NC(=O)c4ccccc4C)cc3)nc2s1 | inactive |
| Cc1cccc(N2CCN(S(=O)(=O)c3ccc4[nH]c5c(c4c3)CCCCC5)CC2)c1C | inactive |
| CCCCN(CCCNC(=O)c1cc(Nc2ccccc2OC)nc2ccccc12)c1ccccc1 | inactive |
| Oc1c(C(c2ccccc2Cl)N2CCOCC2)sc2nc(-c3ccco3)nn12 (stereo unspecified) | inactive |
| CCC(C(=O)Nc1cccc(-c2nc3cccnc3s2)c1C)c1ccccc1 (stereo unspecified) | inactive |
| CCc1ccc(CNC(=O)c2ccc(CS(=O)c3ccc(Br)cc3)o2)cc1 (stereo unspecified) | inactive |
| c1ccc(-c2noc(-c3cccs3)n2)nc1 | 15.8 µM (active) |
| Cc1ccccc1CSCCNC(=O)C1CCN(S(=O)(=O)Cc2ccccc2)CC1 | inactive |
| O=C(Cn1c(=O)nc(-c2ccccc2)c2cc(Cl)ccc21)NCc1ccc(Cl)cc1 | 10 µM (active) |
| CCC(=O)N1CCc2cc(S(=O)(=O)NCCC(=O)Nc3cccc(C)c3C)ccc21 | inactive |
| COc1ccc(-c2cc3ccc(OCc4nn[nH]n4)cc3oc2=O)cc1 | 12.6 µM (active) |
| CCC(=O)Oc1cccc(C(=O)Nc2ccc(-c3nnc(-c4ccco4)o3)cc2)c1 | inactive |
| CCOc1ccccc1CNCc1c(C(=O)O)c(C)n(Cc2ccc(C)cc2)c1C | inactive |
| Cc1cccc(Cn2c(SCc3ccc(C(=O)N4CCC(C)CC4)cc3)nc3ccncc32)c1 | inactive |
| CCCc1nnc(NC(=O)CN2C(=O)c3ccccc3S2(=O)=O)s1 | 12.6 µM (active) |
| CCCCNc1ccc(-c2nc(-c3ccncc3)no2)cc1[N+](=O)[O-] | inactive |

| Structure (SMILES) | Potency |
| --- | --- |
| CCc1ccc(CNC(=O)c2cc3cc4ccc(OC)cc4nc3o2)cc1 | inactive |
| Cc1c(Cl)cccc1NC(=O)c1noc2c1CCCC2 | inactive |
| COc1ccc(CCNC(=O)c2cc3cccc4c3n2CC(C)S4)c(OC)c1OC (stereo unspecified) | inactive |
| CCN(c1ncnc2c1cnn2-c1ccc(C)cc1)C1CCCCC1 | 20 µM (active) |
| CCCCN(CC)CCCNC(=O)Cn1ncc2c([nH]c3ccc(C)cc32)c1=O | inactive |
| O=C(CN1C(=O)c2ccccc2S1(=O)=O)N1CCc2ccccc21 | 2 µM (active) |
| CC1=C(c2ccc(Cl)cc2)S(=O)(=O)N=C1N1CCN(c2cc(C)ccc2C)CC1 | inactive |
| O=C(CN1CCN(Cc2ccc(Cl)cc2)C1=O)NCc1ccc(F)cc1 | inactive |
| Cc1ccc(N2CC(NC(=O)Cc3cccs3)CC2=O)cc1 (stereo unspecified) | inactive |
| CCOc1cc(C(=O)Nc2ncccn2)cc(OCC)c1OCC | inactive |
| CCOc1ccc(NC(=O)CN(Cc2ccccc2)S(=O)(=O)c2ccc(Cl)cc2)cc1 | inactive |
| O=C(c1cccc(Cl)c1)N1CCN(CCc2ccncc2)CC1 | inactive |
| CCN(CCCCOC(=O)c1ccc(OC)c(OC)c1)C(C)Cc1ccc(OC)cc1 (stereo unspecified) | inactive |
| CCc1cccc(-n2nnc(-c3nsc(NC(=O)c4ccc(C)cc4)n3)c2C)c1 | inactive |
| Cc1cccc(-n2ncc3c(N4CCc5ccccc54)ncnc32)c1 | inactive |
| CCN1C(=O)c2ccccc2S(=O)c2ccc(C(=O)NCc3ccc(F)cc3)cc21 (stereo unspecified) | inactive |
| CC(C)c1ccc(NC(=O)c2cc(S(=O)(=O)N3CCc4ccccc4C3)ccc2F)cc1 | 31.6 µM (active) |
| CCC(C)NC(=O)Cn1c(=O)n(-c2ccc(Cl)cc2)c(=O)c2c3c(sc21)CCCC3 (stereo unspecified) | inactive |
| Cc1ccc(NC(=O)c2ccc3[nH]c(C)cc(=O)c3c2)c(C)c1 | inactive |
| CCCN(CCC)CCNC(=O)Cn1cnc2sc(C)c(S(=O)(=O)N3CCC(C)CC3)c2c1=O | inactive |
| CCc1cnc2c(c1SCC(=O)c1ccccc1)c(=O)n(C)c(=O)n2C | inactive |
| Cc1ccc(N2CCN(C(=O)CCc3c(C)nc4c(c3C)c(=O)n(C)c(=O)n4C)CC2)c(C)c1 | inactive |
| O=C(NCCCN1CCN(C2CCCCC2)CC1)Nc1ccccc1C(F)(F)F | inactive |
